Legend:
Test in all cases: DAPPL (digital affinity profiling via proximity ligation, sequencing); 10 mM Tris-HCl pH 7.5, 50 mM NaCl, 1 mM DTT, 4% glycerol, room temperature, 30 min; GST-TFs on glutathione beads, 16-mer random dsDNA library, 0.1% formaldehyde crosslink after washing; high values mean tight binding
Details in all cases: protein: recombinant; tags: N-terminal GST; dsDNA, one strand shown
[1] = molecular target: T1, FLI1 (Homo sapiens, UniProt Q01543 1-452)
T1 sequence: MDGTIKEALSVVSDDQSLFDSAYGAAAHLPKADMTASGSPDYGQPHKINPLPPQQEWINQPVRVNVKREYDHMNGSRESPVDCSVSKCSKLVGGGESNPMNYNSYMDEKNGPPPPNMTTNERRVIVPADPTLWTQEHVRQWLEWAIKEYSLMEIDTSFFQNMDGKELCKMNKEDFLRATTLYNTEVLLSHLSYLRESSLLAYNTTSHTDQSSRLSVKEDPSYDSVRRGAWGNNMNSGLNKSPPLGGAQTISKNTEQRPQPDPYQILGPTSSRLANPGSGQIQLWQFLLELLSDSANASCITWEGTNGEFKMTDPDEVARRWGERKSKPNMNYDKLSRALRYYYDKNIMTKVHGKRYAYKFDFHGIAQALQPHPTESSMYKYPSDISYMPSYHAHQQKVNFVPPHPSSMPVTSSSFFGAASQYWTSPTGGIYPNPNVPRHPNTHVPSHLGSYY
Summary of the method: (§1)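 A tag-only sample was pooled with DNA-barcoded human transcription factors that had been expressed in yeast as GST fusions and captured on glutathione beads. The pools were incubated for 30 min at room temperature with 200 nmole of a random double-stranded 16-mer DNA library in Tris/NaCl/DTT/glycerol buffer, then washed, crosslinked with 0.1% formaldehyde, proximity-ligated (BsaI/T4 ligase, 1 h, 37 °C), PCR-amplified and sequenced on an Illumina NextSeq500. Binding signal is each hexamer's read frequency for a factor divided by its frequency for the tag-only sample.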

[2] = molecular target: T2, ELK1 (Homo sapiens, UniProt P19419 1-428)
T2 sequence: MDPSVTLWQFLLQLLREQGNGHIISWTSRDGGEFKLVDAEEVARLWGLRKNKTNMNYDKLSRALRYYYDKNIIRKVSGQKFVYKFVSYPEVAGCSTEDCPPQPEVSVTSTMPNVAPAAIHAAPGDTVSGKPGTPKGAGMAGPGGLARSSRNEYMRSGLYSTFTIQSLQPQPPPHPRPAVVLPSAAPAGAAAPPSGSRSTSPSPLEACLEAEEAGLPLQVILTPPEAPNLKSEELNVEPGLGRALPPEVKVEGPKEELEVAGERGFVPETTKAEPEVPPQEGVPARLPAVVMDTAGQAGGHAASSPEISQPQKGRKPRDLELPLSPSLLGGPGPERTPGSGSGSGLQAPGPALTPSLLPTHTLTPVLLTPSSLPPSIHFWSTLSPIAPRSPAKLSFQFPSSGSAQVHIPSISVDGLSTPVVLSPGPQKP
Summary of the method: as §1

[3] = molecular target: T3, GABPA (Homo sapiens, UniProt Q06546 1-454)
T3 sequence: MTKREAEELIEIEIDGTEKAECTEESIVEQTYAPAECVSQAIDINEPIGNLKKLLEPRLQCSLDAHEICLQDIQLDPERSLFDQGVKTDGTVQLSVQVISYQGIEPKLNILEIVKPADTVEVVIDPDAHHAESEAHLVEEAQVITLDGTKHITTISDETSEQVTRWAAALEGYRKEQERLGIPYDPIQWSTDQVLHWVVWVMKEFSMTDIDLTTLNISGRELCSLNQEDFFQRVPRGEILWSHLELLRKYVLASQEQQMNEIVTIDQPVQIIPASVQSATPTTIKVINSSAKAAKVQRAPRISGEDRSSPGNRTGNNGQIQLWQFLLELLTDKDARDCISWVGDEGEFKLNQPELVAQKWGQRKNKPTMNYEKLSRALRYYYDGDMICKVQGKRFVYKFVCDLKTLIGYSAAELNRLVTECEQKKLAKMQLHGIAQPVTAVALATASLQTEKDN
Summary of the method: as §1

[4] = molecular target: T4, ERG (Homo sapiens, UniProt P11308 1-479)
T4 sequence: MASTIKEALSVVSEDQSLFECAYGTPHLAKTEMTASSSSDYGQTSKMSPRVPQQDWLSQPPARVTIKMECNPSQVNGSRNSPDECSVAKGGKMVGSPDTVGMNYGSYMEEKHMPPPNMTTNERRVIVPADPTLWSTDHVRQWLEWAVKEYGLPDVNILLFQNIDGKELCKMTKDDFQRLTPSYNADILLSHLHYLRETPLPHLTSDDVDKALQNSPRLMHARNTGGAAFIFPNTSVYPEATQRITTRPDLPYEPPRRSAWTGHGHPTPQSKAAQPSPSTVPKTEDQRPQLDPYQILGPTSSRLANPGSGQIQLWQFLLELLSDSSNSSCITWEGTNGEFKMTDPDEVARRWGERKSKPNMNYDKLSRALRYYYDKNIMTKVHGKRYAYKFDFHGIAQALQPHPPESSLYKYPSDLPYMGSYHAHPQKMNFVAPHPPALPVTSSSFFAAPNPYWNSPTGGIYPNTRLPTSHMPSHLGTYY
Summary of the method: as §1

[5] = molecular target: ELF1 (Homo sapiens, UniProt P32519 1-619)
ELF1, sequence (P32519 whole entry): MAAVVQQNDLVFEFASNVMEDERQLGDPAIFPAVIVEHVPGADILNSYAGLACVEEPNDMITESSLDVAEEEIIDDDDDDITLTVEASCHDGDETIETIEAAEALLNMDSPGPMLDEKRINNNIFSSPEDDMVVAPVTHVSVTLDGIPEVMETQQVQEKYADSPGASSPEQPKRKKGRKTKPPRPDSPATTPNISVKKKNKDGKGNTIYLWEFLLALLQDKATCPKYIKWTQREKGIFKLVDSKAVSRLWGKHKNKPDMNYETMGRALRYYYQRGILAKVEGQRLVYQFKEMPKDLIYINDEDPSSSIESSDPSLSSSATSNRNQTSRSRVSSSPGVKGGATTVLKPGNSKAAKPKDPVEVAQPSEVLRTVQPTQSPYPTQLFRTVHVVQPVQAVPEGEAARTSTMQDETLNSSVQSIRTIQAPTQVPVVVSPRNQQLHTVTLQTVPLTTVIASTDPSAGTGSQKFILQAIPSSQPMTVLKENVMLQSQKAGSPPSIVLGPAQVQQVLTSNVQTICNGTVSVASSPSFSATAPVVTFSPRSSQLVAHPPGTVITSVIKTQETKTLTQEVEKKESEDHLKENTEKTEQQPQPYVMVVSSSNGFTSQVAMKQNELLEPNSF
Summary of the method: as §1

[6] = molecular target: T5, EHF (Homo sapiens, UniProt Q9NZC4 1-300)
T5 sequence: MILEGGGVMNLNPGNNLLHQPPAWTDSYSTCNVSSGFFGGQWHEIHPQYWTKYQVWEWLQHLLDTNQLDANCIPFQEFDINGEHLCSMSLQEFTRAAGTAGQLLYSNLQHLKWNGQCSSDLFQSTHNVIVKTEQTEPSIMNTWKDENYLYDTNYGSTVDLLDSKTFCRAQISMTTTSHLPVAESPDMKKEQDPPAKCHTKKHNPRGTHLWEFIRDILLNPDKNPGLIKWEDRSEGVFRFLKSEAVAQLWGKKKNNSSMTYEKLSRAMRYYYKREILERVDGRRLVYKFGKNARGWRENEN
Summary of the method: as §1

[7] = molecular target: SPI1 (Homo sapiens, UniProt P17947 1-270)
Summary of the method: as §1

[8] = molecular target: SPIB (Homo sapiens, UniProt Q01892 1-262)
SPIB, sequence (Q01892 whole entry): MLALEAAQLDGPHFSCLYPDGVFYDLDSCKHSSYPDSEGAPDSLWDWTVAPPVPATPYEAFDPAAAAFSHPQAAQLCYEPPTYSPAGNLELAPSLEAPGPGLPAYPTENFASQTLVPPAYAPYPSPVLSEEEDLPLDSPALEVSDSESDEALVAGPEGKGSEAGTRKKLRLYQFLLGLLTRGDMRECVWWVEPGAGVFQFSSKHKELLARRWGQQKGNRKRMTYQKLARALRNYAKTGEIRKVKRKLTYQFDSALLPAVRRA
Summary of the method: as §1

[9] = molecular target: T6, ELK3 (Homo sapiens, UniProt P41970 1-407)
T6 sequence: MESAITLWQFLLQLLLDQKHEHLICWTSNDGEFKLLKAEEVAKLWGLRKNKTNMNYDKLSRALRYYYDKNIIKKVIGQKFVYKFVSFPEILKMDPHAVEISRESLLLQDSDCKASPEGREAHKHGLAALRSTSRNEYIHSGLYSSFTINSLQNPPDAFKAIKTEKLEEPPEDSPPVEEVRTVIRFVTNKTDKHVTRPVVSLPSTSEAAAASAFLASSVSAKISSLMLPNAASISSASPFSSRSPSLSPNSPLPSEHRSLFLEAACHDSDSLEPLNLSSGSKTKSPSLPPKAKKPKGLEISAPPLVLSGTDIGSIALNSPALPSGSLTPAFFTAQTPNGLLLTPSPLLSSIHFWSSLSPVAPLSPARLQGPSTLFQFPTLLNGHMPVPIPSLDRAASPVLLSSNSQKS
Summary of the method: as §1

[10] = molecular target: T7, FEV (Homo sapiens, UniProt Q99581 1-238)
T7 sequence: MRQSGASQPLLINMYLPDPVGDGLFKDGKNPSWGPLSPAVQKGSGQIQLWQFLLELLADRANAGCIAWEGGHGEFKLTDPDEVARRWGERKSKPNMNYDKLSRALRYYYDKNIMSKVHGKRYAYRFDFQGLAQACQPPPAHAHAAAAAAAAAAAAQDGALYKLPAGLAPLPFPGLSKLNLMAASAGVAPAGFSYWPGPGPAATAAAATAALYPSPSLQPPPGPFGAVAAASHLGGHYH
Summary of the method: as §1

[11] = molecular target: ETV5 (Homo sapiens, UniProt P41161 1-510)
ETV5, sequence (P41161 whole entry): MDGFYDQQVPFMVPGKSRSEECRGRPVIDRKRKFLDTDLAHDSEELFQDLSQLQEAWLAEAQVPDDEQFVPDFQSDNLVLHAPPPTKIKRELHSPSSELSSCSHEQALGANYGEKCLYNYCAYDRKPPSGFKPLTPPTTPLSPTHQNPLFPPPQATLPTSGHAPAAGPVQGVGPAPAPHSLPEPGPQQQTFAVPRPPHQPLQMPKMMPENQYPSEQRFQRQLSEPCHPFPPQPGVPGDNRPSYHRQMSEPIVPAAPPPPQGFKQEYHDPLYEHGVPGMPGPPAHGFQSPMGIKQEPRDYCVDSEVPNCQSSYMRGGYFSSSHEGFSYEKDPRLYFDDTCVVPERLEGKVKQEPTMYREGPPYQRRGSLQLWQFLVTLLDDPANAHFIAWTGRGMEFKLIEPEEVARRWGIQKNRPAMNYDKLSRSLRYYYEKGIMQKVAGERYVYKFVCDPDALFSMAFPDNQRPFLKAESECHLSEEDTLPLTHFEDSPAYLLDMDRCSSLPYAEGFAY
Summary of the method: as §1

[12] = molecular target: T8, SPIC (Homo sapiens, UniProt Q8N5J4 1-248)
T8 sequence: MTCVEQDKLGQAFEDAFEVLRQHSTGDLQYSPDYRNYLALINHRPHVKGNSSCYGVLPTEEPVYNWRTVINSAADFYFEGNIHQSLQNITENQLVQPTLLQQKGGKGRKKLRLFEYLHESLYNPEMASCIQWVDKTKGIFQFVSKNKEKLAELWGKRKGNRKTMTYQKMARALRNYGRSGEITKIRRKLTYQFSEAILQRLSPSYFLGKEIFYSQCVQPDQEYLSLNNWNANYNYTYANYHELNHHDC
Summary of the method: as §1

[13] = molecular target: ELF4 (Homo sapiens, UniProt Q99607 1-663)
ELF4, sequence (Q99607 whole entry): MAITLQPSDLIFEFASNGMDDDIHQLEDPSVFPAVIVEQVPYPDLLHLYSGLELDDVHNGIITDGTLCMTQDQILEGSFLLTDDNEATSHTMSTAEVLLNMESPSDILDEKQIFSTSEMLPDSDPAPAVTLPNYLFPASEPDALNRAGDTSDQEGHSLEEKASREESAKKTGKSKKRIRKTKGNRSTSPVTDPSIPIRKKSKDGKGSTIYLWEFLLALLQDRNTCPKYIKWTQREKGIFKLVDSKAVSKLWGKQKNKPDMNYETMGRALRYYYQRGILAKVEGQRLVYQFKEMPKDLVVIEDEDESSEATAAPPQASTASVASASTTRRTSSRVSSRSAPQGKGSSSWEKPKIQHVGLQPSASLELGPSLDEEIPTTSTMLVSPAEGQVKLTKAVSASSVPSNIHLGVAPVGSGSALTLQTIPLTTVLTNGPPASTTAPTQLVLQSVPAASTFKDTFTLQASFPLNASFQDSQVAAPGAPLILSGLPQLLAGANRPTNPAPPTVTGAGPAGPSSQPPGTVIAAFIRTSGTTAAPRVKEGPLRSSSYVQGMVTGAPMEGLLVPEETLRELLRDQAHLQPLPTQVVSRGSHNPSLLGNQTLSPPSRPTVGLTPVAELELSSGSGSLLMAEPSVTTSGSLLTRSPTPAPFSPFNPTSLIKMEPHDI
Summary of the method: as §1

[14] = molecular target: T9, ELK4 (Homo sapiens, UniProt P28324-2 1-405)
T9 sequence: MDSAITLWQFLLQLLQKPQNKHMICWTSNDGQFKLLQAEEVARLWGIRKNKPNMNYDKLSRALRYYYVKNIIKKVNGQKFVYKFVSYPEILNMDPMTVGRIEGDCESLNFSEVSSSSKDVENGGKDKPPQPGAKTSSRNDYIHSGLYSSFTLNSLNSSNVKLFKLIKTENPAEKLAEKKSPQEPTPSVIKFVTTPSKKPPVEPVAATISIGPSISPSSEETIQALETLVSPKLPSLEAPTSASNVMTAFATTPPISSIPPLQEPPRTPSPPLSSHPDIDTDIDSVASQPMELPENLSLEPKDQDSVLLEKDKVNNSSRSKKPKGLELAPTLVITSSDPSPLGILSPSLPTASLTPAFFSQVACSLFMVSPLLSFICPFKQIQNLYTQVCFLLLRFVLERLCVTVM
Summary of the method: as §1

[15] = molecular target: T10, ETV2 (Homo sapiens, UniProt O00321 1-342)
T10 sequence: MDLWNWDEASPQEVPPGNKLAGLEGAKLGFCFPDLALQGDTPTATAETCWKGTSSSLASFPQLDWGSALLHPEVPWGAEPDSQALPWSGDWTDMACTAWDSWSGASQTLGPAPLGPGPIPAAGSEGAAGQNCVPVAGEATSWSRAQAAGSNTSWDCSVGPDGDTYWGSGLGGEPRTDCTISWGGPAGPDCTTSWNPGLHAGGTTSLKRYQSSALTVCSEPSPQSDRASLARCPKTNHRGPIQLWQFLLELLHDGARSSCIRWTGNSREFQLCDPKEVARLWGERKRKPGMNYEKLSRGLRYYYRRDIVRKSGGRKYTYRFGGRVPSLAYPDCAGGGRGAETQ
Summary of the method: as §1

[16] = molecular target: T11, ELF3 (Homo sapiens, UniProt P78545 1-371)
T11 sequence: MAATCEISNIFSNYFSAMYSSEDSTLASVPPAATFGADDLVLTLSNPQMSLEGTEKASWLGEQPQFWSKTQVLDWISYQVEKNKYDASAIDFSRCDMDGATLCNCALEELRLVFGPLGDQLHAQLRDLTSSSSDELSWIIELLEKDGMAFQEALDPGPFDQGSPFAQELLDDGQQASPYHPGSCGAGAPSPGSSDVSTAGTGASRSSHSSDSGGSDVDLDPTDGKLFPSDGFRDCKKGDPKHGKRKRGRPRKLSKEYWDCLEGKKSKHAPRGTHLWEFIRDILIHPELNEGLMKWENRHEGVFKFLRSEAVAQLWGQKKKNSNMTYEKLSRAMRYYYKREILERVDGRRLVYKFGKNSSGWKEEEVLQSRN
Summary of the method: as §1

[17] = molecular target: CRX (Homo sapiens, UniProt O43186 1-299)
CRX, sequence (O43186 whole entry): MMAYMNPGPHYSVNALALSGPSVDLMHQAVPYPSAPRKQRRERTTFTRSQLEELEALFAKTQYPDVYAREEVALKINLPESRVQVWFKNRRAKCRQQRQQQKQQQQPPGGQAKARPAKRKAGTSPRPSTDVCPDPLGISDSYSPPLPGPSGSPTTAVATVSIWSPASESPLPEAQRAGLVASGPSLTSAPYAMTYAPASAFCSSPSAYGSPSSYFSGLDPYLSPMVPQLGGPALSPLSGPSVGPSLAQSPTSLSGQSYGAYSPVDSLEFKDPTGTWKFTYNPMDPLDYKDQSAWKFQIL
Summary of the method: as §1

[18] = molecular target: ETV1 (Homo sapiens, UniProt P50549 1-477)
ETV1, sequence (P50549 whole entry): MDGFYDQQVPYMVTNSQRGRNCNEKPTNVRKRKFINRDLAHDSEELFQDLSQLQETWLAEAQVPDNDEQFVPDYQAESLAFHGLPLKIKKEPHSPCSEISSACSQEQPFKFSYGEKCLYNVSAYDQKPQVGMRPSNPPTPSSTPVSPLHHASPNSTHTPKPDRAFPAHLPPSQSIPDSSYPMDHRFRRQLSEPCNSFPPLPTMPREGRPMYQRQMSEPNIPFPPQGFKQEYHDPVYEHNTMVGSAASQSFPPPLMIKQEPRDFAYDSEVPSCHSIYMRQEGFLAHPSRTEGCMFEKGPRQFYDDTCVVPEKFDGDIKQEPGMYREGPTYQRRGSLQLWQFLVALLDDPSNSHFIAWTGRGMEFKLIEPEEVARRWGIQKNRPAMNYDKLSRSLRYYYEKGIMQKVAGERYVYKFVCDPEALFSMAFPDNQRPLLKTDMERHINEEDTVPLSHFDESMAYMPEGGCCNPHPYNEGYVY
Summary of the method: as §1

Row | Sequence | binding signal [1] | binding signal [2] | binding signal [3] | binding signal [4] | binding signal [5] | binding signal [6] | binding signal [7] | binding signal [8] | binding signal [9] | binding signal [10] | binding signal [11] | binding signal [12] | binding signal [13] | binding signal [14] | binding signal [15] | binding signal [16] | binding signal [17] | binding signal [18]
1 | ATCACA | 1.06 fold enrichment (6-mer frequency, TF over GST control) | 1.09 fold enrichment (6-mer frequency, TF over GST control) | 1.11 fold enrichment (6-mer frequency, TF over GST control) | 1.02 fold enrichment (6-mer frequency, TF over GST control) | 1.13 fold enrichment (6-mer frequency, TF over GST control) | 1.04 fold enrichment (6-mer frequency, TF over GST control) | 1.06 fold enrichment (6-mer frequency, TF over GST control) | 1.02 fold enrichment (6-mer frequency, TF over GST control) | 1.13 fold enrichment (6-mer frequency, TF over GST control) | 1.11 fold enrichment (6-mer frequency, TF over GST control) | 1.13 fold enrichment (6-mer frequency, TF over GST control) | 1.09 fold enrichment (6-mer frequency, TF over GST control) | 1.1 fold enrichment (6-mer frequency, TF over GST control) | 1.02 fold enrichment (6-mer frequency, TF over GST control) | 1.25 fold enrichment (6-mer frequency, TF over GST control) | 1.15 fold enrichment (6-mer frequency, TF over GST control) | 1.16 fold enrichment (6-mer frequency, TF over GST control) | 1.04 fold enrichment (6-mer frequency, TF over GST control)
2 | ACCTTG | 1.27 fold enrichment (6-mer frequency, TF over GST control) | 1.37 fold enrichment (6-mer frequency, TF over GST control) | 1.24 fold enrichment (6-mer frequency, TF over GST control) | 1.1 fold enrichment (6-mer frequency, TF over GST control) | 1.21 fold enrichment (6-mer frequency, TF over GST control) | 1.3 fold enrichment (6-mer frequency, TF over GST control) | 1.17 fold enrichment (6-mer frequency, TF over GST control) | 1.18 fold enrichment (6-mer frequency, TF over GST control) | 1.38 fold enrichment (6-mer frequency, TF over GST control) | 1.12 fold enrichment (6-mer frequency, TF over GST control) | 1.2 fold enrichment (6-mer frequency, TF over GST control) | 1.17 fold enrichment (6-mer frequency, TF over GST control) | 1.22 fold enrichment (6-mer frequency, TF over GST control) | 1.21 fold enrichment (6-mer frequency, TF over GST control) | 1.4 fold enrichment (6-mer frequency, TF over GST control) | 1.29 fold enrichment (6-mer frequency, TF over GST control) | 1.03 fold enrichment (6-mer frequency, TF over GST control) | 1.21 fold enrichment (6-mer frequency, TF over GST control)
